Screens as filed in PubChem BioAssay.
AmpC inh no detg = qHTS Inhibitors of AmpC Beta-Lactamase (assay without detergent) | AmpC nitrocefin hydrolysis, absorbance 480 nm, 0.0001% Triton | Potency, µM (titrated, usually from 57.1 µM), for the others: at the highest dose activity change, negative = inhibition, most hits filed as inhibitors | 330,000 tested, 0.52% active;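 note: potency is the fitted concentration of half-maximal effect; plate controls were no compound for no effect and no enzyme for full effect; nearly all actives have a fitted effect of over 20% in size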
Target sequence (P00811 whole entry, looked up): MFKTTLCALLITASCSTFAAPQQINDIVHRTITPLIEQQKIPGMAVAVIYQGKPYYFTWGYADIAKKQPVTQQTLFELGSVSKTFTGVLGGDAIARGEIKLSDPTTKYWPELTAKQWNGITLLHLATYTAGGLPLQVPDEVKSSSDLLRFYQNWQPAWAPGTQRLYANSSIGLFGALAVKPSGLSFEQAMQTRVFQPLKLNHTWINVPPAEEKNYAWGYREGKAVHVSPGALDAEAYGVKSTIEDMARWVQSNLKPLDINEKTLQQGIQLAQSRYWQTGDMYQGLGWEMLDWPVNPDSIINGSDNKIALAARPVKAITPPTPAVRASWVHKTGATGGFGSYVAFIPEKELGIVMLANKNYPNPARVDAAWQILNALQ
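20 mM phosphate pH 7.0 + 0.01% (detergent screen) or 0.0001% Triton X-100; 5.3 nM AmpC reagent; cpd preinc 15 min RT; nitrocefin (800 uM stock) to start; A480 q20 s × 4 min; Activity was normalised to no-enzyme and no-compound control wells.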
FMDV inh = High Throughput Screening for Foot and Mouth Disease Virus Antivirals; FMDV antiviral cell-based qHTS; Potency, µM (doses to about 57.9 µM), without a hit: at the highest dose activity change, negative = inhibition, most hits filed as inhibitors; 410,000 tested, 1.2% active; calls by dose curve; tested in HEK293T cells; note: read-out not given here; potency is the fitted concentration of half-maximal effect; nearly all actives have a fitted effect of over 45% in size
HCMV inh = qHTS Assay for inhibitors of the human cytomegalovirus (HCMV) | 410,000 tested, 4.5% active | HFF cells, HCMV-luciferase reporter, 72 h; stronger effect = lower value | activity change, negative = inhibition, % at 57.5 µM; in the data active = activity change below about -60%; inconclusive = no clear call, values can overlap the other calls; inactive = above about -39%
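Screen run at 2 compound doses on HFFs infected with reporter HCMV, MOI 1 PFU/cell. Luciferase activity from cell lysates at 72 h post infection gave inhibition relative to buffer-only and Salinomycin wells.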
AmpC detergent = qHTS Inhibitors of AmpC Beta-Lactamase (assay with detergent); AmpC hydrolysis of nitrocefin, absorbance 480 nm, 0.01% Triton; 370,000 tested, 0.041% active; Potency, µM (series often up to 114 µM), without a hit: top-dose activity change, negative = inhibition, hits mostly inhibitors; AID 485294, 2010; P00811;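 note: potency is the fitted concentration of half-maximal effect; 0% = no-compound wells and -100% = no-enzyme wells; nearly all actives have a fitted effect of over 25% in size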
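20 mM phosphate pH 7.0 + 0.01% (detergent screen) or 0.0001% Triton X-100; 5.3 nM AmpC reagent; cpd preinc 15 min RT; nitrocefin (800 uM stock) to start; A480 q20 s × 4 min; Activity was normalised to no-enzyme and no-compound control wells.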
HCV inhibitor = qHTS Assay for Inhibitors of Hepatitis C Virus (HCV) | Potency, µM (top dose mostly 41.8 µM), for inactives: at the highest dose activity change, negative = inhibition, actives largely listed as inhibitors | 340,000 tested, 3.4% active | Huh7.5.1 HCVcc-Cre infection, luciferase reporter, 44 h | AID 651820, 2012; note: potency is the fitted concentration of half-maximal effect
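Reporter virus HCVcc-Cre (~0.5 moi) infects cells exposed to compound; seeding density 1,000 cells/well with 4 h settling beforehand. Luminescence, 15 sec read, taken 44 h post-infection following a 15 min RT substrate incubation.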
Starred values were filed as active, the others as inactive; ? = inconclusive; . = not tested or not shown; + = active, no number; ! = a repeat was not active. This is a sample that favours compounds with a hit; in the whole collection about 7.3% have one here. Unless noted, calls come from the whole dose curve; as a rule, active = well fitted curve in the direction sought with a large enough effect; inconclusive = small, poorly fitted or top-dose-only effect, or another doubt; inactive = no such curve, though single readings can be large; an effect the other way counts as inactive or inconclusive. Unless noted, % is set by controls: 0 for no effect and ±100 for the full control effect.

SMILES | AmpC inh no detg | FMDV inh | HCMV inh | AmpC detergent | HCV inhibitor
CC(=O)CCSc1ncnc2sc(-c3ccccc3)cc12 | 17.9% | -11.0% | -111.7* | -5.4% | -10.4%
CCCNCC1C(Oc2ccc(Cl)cc2Cl)C(=O)N1c1cccc(C)c1C (stereo unspecified) | -1.6% | ? | -90.3* | ? | 31.6µM*
CC(=O)c1cccc(NC(=S)Nc2ccn(Cc3cccc4ccccc34)n2)c1 | -27.9% | -7.0% | ? | 3.1% | 11.2µM*
CCOc1cccc(NCc2cc3c(C(C)(C)C)nn(-c4ccccc4)c3[nH]c2=O)c1 | -19.8% | . | 6.0 | -4.6% | 12.6µM*
CNc1cc(-n2nc(C)cc2-c2ccccc2)ncn1 | -7.6% | -15.3% | 25.0 | -11.9% | -19.5%
CC(C)(C)OC(=O)N1CCC(c2c(C(=O)NCCN3CCOCC3)cnn2-c2ccc(F)cc2)CC1 | . | -0.3% | -3.3 | -7.0% | .
COc1ccc(S(=O)(=O)N2CCN(C(=S)NCCc3ccccc3)CC2)cc1 | -45.0% | 13.5% | -1.2 | -2.6% | .
O=C(Nc1cccc(C(=O)Nc2cccc(Br)c2)c1)c1ccccc1 | 14.1µM* | 0.0% | -22.2 | ? | 14.1µM*
CCCn1cc(S(=O)(=O)c2ccc(F)cc2)c(=O)c2cc(OCC)ccc21 | -11.7% | -2.9% | -67.3* | 2.5% | -23.6%
CCCOc1ccc(C(=O)NNC(=S)NC(C)=O)cc1 | -44.6% | 10.1% | -93.7* | -14.4% | ?
CCOc1ccc(OCC)c(NC(=O)CN2CCN(c3cccc(C)c3)C(C)C2)c1 (stereo unspecified) | -0.4% | ? | -6.6 | ? | 8.91µM*
Cc1cc[n+](-c2[nH]c(=O)sc2/C=N/NC([S-])=Nc2ccccc2)cc1 | -20.0% | -10.6% | -61.2* | -4.9% | ?
O=C(N/N=C/c1ccc(Cl)cc1Cl)c1ccc2nc[nH]c2c1 | -42.2% | 27.6% | -14.8 | -7.1% | 14.4%
CCOC(=O)CCCCCC(=O)Nc1ccc2c(c1)CC(=O)N([C@H](C)CO)C[C@@H](C)[C@H](CN(C)Cc1ccc3c(c1)OCO3)O2 | 292.3% | -16.3% | 18.4 | . | 16.5%
CCOC(=O)[C@]12Cc3ccccc3[C@H]1N(CCC(=O)OC)C(=O)c1ccccc12 | . | ? | -97.8* | . | .
CC1(C)CC2CC(C)(CN2/C=N/c2sc3c(c2C#N)CC(C)(C)NC3(C)C)C1 (stereo unspecified) | 157.4% | 0.0% | -88.2* | -4.1% | ?
C#CCN(C[C@H]1[C@H](OC(=O)Nc2cccs2)[C@H](OC(=O)Nc2cccs2)C[C@H]2C(=O)N(c3ccccc3)C(=O)[C@@H]12)S(=O)(=O)c1ccc(C)cc1 | . | -12.8% | -9.1 | . | .
COc1ccc(-c2noc(CCC(=O)Nc3cc(OC)ccc3OC)n2)cc1 | 13.5% | -22.7% | -10.3 | -16.0% | ?
Cc1ccc(NC(=O)NC(=O)CN2CCN(c3ccc(O)cc3)CC2)c(C)c1 | 6.5% | -4.6% | -80.7* | -9.4% | ?
CC(C)[C@H]1C(=O)O[C@H](C(C)C)C(=O)N(C)[C@@H](C(C)C)C(=O)O[C@H](C(C)C)C(=O)N(C)[C@@H](C(C)C)C(=O)O[C@H](C(C)C)C(=O)N1C | 189.3% | 11.2µM* | . | 5.0% | ?
COc1ccc([C@@H]2[C@@H](C(=O)N3CCOCC3)CC(=O)N2C(=O)Nc2ccc(C)c(Cl)c2)cc1 | . | . | 11.0 | . | .
CCCc1c(C(=O)NNc2cc(C(F)(F)F)ccc2Cl)cnn1-c1ccccc1 | -23.6% | -11.5% | -65.6* | 6.5% | ?
NS(=O)(=O)c1ccc(N2N=C(c3ccccc3)CC2c2ccccc2Br)cc1 (stereo unspecified) | ? | -26.8% | -12.3 | . | -39.9%
OCC1(Cc2ccc(F)cc2)CCCN(CCCC(F)(F)F)C1 (stereo unspecified) | -1.0% | -14.8% | 7.1 | ? | 3.2%
COc1ccc(O)c(CN2CCC3(CCC(CNC(=O)C4CCCO4)O3)CC2)c1 (stereo unspecified) | . | -8.2% | . | . | .
SMILES | AmpC inh no detg | FMDV inh | HCMV inh | AmpC detergent | HCV inhibitor
COC(=O)c1ccccc1-c1cc(C)cc2c1OC(CNC(=O)c1cnc(C)cn1)C2 (stereo unspecified) | . | 15.3% | . | . | .
Cn1ccnc1Sc1cc(NCCCO)c([N+](=O)[O-])c2nonc12 | -26.5% | 25.1µM* | 142.9 | -0.5% | 10µM*
COC(=O)c1ccc(Cn2c(SCc3cccc(C)c3)nc3ccncc32)cc1 | . | -15.3% | -10.3 | 7.3% | .
Cc1ccc(C)c(S(=O)(=O)c2nnn3c2nc(NCc2ccc4c(c2)OCO4)c2sccc23)c1 | . | -8.4% | -78.6* | 18.9% | .
Cc1ccc2c(c1)N(CC(=O)NCCCN1CCN(C)CC1)C(=O)CO2 | -1.7% | -2.9% | -69.1* | 1.4% | 14.9%
O=C(Nc1ccc(Cl)cc1)Nc1ccccc1CC[N+](=O)[O-] | -39.8% | 27.9% | 13.9 | 6.1% | ?
COc1cc(-c2c(C#N)c(N)nc3c2c(C)nn3-c2ccc(C)c(C)c2)cc(OC)c1OC | 68.7% | -12.9% | 136.1 | -12.5% | ?
COC(=O)c1ccccc1NC(=O)c1sc2nc(C)cc(C)c2c1NC(=O)c1ccccc1Cl | . | -20.8% | -2.1 | 0.7% | .
COC(=O)COc1ccc(C(=O)Cn2c(NCCCO)nc3ccccc32)cc1 | . | -8.5% | -30.5 | . | 29.8%
Cc1nc2ccccc2c2oc(C(=O)Nc3ccc(C(C)C)cc3)cc12 | 93.5% | ? | -68.2* | 3.8% | ?
Cn1nc(-c2ccc(C(=O)O)cc2)c2ccccc2c1=O | -17.0% | -7.7% | 40.9 | -4.7% | 10.8%
Cc1nn(-c2ccccc2)c2nc(N)c(C#N)c(-c3ccc(O)c(O)c3)c12 | -50.0% | -20.9% | -62.3* | 0.7% | 11.2µM*
CCCCn1c(-c2nonc2NC(=O)c2ccccc2Cl)nc2ccccc21 | . | ? | -76.9* | . | 1.6%
O=C(c1cc(COc2ccc(F)cc2Cl)on1)N1CCCCCC1 | -5.6% | 42.1% | 70.1 | 2.3% | ?
CC1CCC(C(O)(C(=O)O)C2CCCCC2)CC1C (stereo unspecified) | . | -25.6% | -12.3 | . | 26.8%
Cc1ccc(CN2CCC(c3nc4ccc(Cl)cc4[nH]3)CC2)cc1 | -11.5% | . | -19.5 | -1.7% | 11.2µM*
CCOC(=O)C1CCCN(C(=O)c2ccc3c(=O)n(Cc4ccccc4OC)c(=S)[nH]c3c2)C1 (stereo unspecified) | 94.8% | -9.0% | -93.9* | 2.3% | ?
CCN(CC)Cc1cc(Nc2ccnc3cc(Cl)ccc23)ccc1O | -2.6% | -17.3% | -28.4 | -8.2% | 7.94µM*
COc1ccc(C(=O)Nc2ccccc2C(=O)N(Cc2ccco2)C(C(N)=O)C(C)C)cc1 (stereo unspecified) | -18.6% | -2.6% | -75.5* | -0.5% | -21.6%
O=C(N/N=C/c1c[nH]c2ccccc12)c1cc(-c2ccccc2)n[nH]1 | -26.3% | -5.4% | 35.2 | ? | ?
COc1ccccc1NC(=O)c1cc(-c2cc(OC)c(OC)c(OC)c2)nc2ccccc12 | 10.4% | -22.5% | -6.3 | 4.1% | ?
